Sampled rows, rich in hits. Any-hit rate of the full collection: about 4.2%.
Mtb FBA inh = inhibits M. tuberculosis FBA enzyme; inhibition, % at 1 µM; purified M. tuberculosis FBA, fluorescence read-out; P9WQA3; actives 2.3% (n = 360,000); AID 588726; in the data active = inhibition above about 27%;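 note: 0% = vehicle and 100% = reference inhibitor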
Target sequence (P9WQA3 whole entry, looked up): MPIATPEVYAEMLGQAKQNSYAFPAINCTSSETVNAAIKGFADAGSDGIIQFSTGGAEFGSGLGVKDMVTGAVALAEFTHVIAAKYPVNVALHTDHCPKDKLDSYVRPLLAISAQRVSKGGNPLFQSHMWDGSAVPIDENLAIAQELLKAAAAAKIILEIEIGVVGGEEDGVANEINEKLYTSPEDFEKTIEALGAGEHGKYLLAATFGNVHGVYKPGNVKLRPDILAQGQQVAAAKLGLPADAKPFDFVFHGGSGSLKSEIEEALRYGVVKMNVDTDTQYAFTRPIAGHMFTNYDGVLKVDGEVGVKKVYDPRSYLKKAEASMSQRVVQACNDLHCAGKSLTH
CCHFV vOTU inh = CCHFV vOTU protease inhibition. actives 0.55% (n = 370,000). inhibition, % at 11.5 µM. Pep-AMC fluorescence; note: 0% = vehicle wells with enzyme and 100% = no enzyme wells
GDH-TPI counter = inhibits GDH-TPI coupling enzymes, artifact for Mtb FBA screen; inhibition, % at 4.8 µM; GDH-TPI coupled enzyme counterscreen, NADH absorbance; AID 588335; actives 1.2% (n = 360,000);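 note: 0% = DMSO wells and 100% = wells lacking the enzyme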
RecA intein inh = inhibitors of M. tuberculosis RecA intein splicing; P9WHJ3; cell-free RecA intein splicing, fluorescence; inhibition, % (concentration not given with the values); actives 0.75% (n = 290,000); in the data active = inhibition above about 30%;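 note: 0% = vehicle wells and 100% = reference inhibitor control wells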
* = called active by the depositor; . = not tested or not shown; + = active, no number. Cut-off read from the data, not from the text of the source, unless noted: active = inhibition above about 30%; inactive = the rest.

SMILES	Mtb FBA inh	CCHFV vOTU inh	GDH-TPI counter	RecA intein inh
FC(F)(F)c1ccc2c(c1)N1CCCC1CN2 (centres undefined)	4.3	10.1	0.0	-2.1
CCCn1nc(C(=O)NC2CCCc3ccccc32)c2ccccc2c1=O (centres undefined)	-2.5	-10.6	6.1	13.0
CCCCCCN=CC1=C(O)C(C(=O)OC)C(C)(C)CC1=O (centres undefined)	-1.7	7.5	1.4	-2.8
Cc1ccc(/C=C2\CCOC2=O)cc1	-1.8	-9.9	2.5	0.3
COC(=O)C1=CN(c2ccc(F)cc2)C=C(C(=O)OC)C1c1cccc(Br)c1	18.2	-5.5	-0.3	-6.5
CN(C)c1ccc(/C=N/N2C(=S)SC(C)(C)C2N(O)C(=O)Nc2ccc([N+](=O)[O-])cc2)cc1 (centres undefined)	-0.5	25.4	50.6*	-2.4
COCCNc1nnc(SC(C)C(=O)Nc2c(C)n(C)n(-c3ccccc3)c2=O)s1 (centres undefined)	-0.1	0.0	-9.0	0.6
Cc1ccccc1NC(=O)CSc1nnc(Cc2ccccc2)c(=O)n1N	1.2	-9.6	6.3	0.8
CCN(CC)S(=O)(=O)c1ccc(N=N/C(C(C)=O)=C(/C)O)cc1	-1.0	13.8	39.8*	-4.4
Cc1cc(O)ccc1Nc1nc(-c2cccs2)cs1	3.4	15.9	3.8	30.3*
Oc1c(C=C2N=c3ccccc3=N2)sc(=S)n1-c1ccccc1	-2.2	-11.0	-2.3	-4.8
Cc1occc1C(=O)N/N=C/C1=C(N2CCOCC2)C(=C/c2ccc(Cl)cc2Cl)/CC1	-2.0	-5.8	-0.4	.
CC(C)C(=O)Nc1ccc2nn(-c3ccc(F)cc3)nc2c1	91.5*	.	9.6	1.9
CCOC(=O)c1cc(-c2ccc(/C=N\n3cnnc3)o2)ccc1Cl	0.6	17.3	46.5*	3.3
COc1cc(C(=O)Nc2cccc(-c3nncn3C)c2)cc(OC)c1OC	-1.4	8.7	7.7	0.6
Cc1ccc(/C=C/c2nnc(-c3cccs3)o2)cc1	10.3	2.5	29.8	5.6
CN(C)/C=C1\N=C(c2cccnc2Oc2ccc(Cl)cc2)OC1=O	1.3	0.6	32.4*	-3.9
Cc1ccc2nc3c(cc(C(=O)NC4CCCC4)c(=N)n3C3CCCCC3)c(=O)n2c1	134.4*	-75.2	14.2	-396.2
COc1ccc(-c2c(-c3ccc(OC)c(F)c3)c3ccccc3n2C)cc1	37.4*	-12.5	15.5	.
CCOc1ccccc1N=c1oc2cc(O)ccc2cc1C(=O)NCC1CCCO1 (centres undefined)	165.6*	-229.0	9.6	.
CN(C)c1ccc(/C=N/NC(=O)c2ccccn2)cc1	-0.1	7.4	24.9	3.3
Cn1c(CC(=O)Nc2ccc(Cl)c(Cl)c2)n[nH]c1=S	55.4*	-4.8	-1.2	3.7
COc1ccc(NS(=O)(=O)c2cccc(C(=O)NNC(=O)c3ccc(C)o3)c2)cc1	-0.3	2.1	3.2	.
Cn1c(C(C#N)C(=O)c2ccco2)nc2ccccc21 (centres undefined)	3.6	11.7	32.8*	1.1
C/C(CC(=O)Nc1ccccn1)=N\NC(=O)c1ccc(C)cc1	4.9	-15.0	4.8	46.9*
SMILES	Mtb FBA inh	CCHFV vOTU inh	GDH-TPI counter	RecA intein inh
COC(=O)c1c(-c2ccccc2)csc1NC(=O)c1ccco1	2.8	-2.0	15.6	0.2
CCCc1cc(=O)oc2c3c(cc(OCC(=O)NCC4CCC(C(=O)O)CC4)c12)OC(C)(C)CC3 (centres undefined)	+	-19.2	18.6	3.2
CC(=O)Nc1ccc(S(=O)(=O)Nc2nc3ccccc3nc2Nc2ccc(C(=O)O)c(O)c2)cc1	4.0	22.4	26.4	.
O=C(CSc1nc(=O)n(CCCN2CCOCC2)c2c1CCCC2)Nc1ccc(F)cc1F	-1.2	-2.1	3.9	-1.2
Cc1ccc(-n2nc3ccc(NC(=O)C(C)C)cc3n2)cc1	23.0	-9.4	-1.6	7.6
Cc1ccc(S(=O)(=O)ON2C(=O)c3ccccc3C2=O)c(C)c1	39.9*	-36.6	8.3	.
CCOC(=O)c1nc(Nc2ccc(C)cc2)c2ccccc2n1	-2.8	28.9	34.4*	1.4
COc1ccc(Nc2nnc(SCC(=O)c3cc4ccccc4o3)s2)cc1	2.7	14.2	37.4*	-6.3
CNC(=S)N1N=C(c2cccs2)CC1c1ccc(F)cc1 (centres undefined)	8.3	-0.8	36.2*	-0.9
O=C(CSc1nnc(C2CC2)n1C1CC1)N1CCN(c2ccc(O)cc2)CC1	1.9	-5.6	0.9	.
O=C(COC(=O)c1cc(=O)[nH]c2ccccc12)NCc1ccc(Cl)cc1	5.5	-6.4	10.5	.
COc1ccc(/C=N/Nc2nc(C(=O)O)cs2)cc1	0.4	-1.3	34.3*	-3.9
Nc1ccc(-c2nc3c(ccc4ccccc43)[nH]2)cc1	+	-292.7	42.1*	0.6
CC(C)N1CCC(=NNC(=O)c2ccccc2[N+](=O)[O-])CC1	+	-1.8	2.9	-3.7
COc1ccc(N(C(=O)COc2cccc(C)c2)S(=O)(=O)c2ccc(C)cc2)cc1	2.0	-0.4	-7.5	52.4*

Screens deposited in PubChem by several laboratories.
